Results published in PubChem BioAssay (Tox21).
Values joined by “and” are separate entries in the source; they are usually repeats but may differ in a detail not shown here. Equal entries are not always repeated. Results filed as inconclusive are left out. Where a call stands in place of a potency, no number is given. Unmarked numbers belong to inactive results. Active and inactive are the calls of the source. The call rests on the fitted dose curve; in most records, active means well fitted activation curve with a large enough effect in the repeat runs; inconclusive means weak or mixed curves; inactive means flat fitted curve, though single readings scatter.

Experiment: A CellTox Green Cytotoxicity Assay to monitor cytotoxicity in HEK293 cells - 16 hour (AID 1224888); further: nearly all actives have a fitted effect of over 35% in size
Settings: CellTox Green fluorescence; series mostly up to 76.8 µM
From the text: National Center for Advancing Translational Sciences [NCATS]
NIH Chemical Genomics Center [NCGC]
U.S. Environmental Protection Agency [EPA]
National Institutes of Environmental Health Sciences [NIEHS]
National Toxicology Program [NTP]
Cell-based models are critical for drug discovery. Determining the natural cytotoxic effects resulting from test compounds is an essential research activity. A CellTox Green Cytotoxicity Assay to monitor cytotoxicity in real time of continues cell culture during 40 hours of the compound treatment was used to screen Tox21 10K library compounds in Hek293 cells. CellTox Green Cytotoxicity Assay is a nonlytic, homogeneous, biofluorescent method to measure cytotoxicity in cell culture after experimental manipulation. The assay system uses a proprietary asymmetric cyanine dye that is excluded from viable cells but preferentially stains the dead cell's DNA. […] Viable cells produce no appreciable increases in fluorescence. Therefore, the fluorescence signal produced by the binding interaction with dead cell DNA is proportional to cytotoxicity.
The mixture of Hek293 cell suspension and reagents were dispensed at 600cells/6 ul/well in 1536-well tissue culture treated black solid bottom plates using a Multidrop dispenser. After the assay plates were incubated at a 37 C/5% CO2 incubator for 5 hours, 23 nL of compounds dissolved in DMSO, positive and negative controls was transferred to the assay plate by a pintool work station. The plates were incubated at 37 C for 40 hours. The fluorescence intensity were measured at 0h, 8h, 16h, 24h, 32h and 40h time points using ViewLux plate reader during compound treatment.
Potency means the concentration at half of the fitted maximal effect.

SMILES	Potency	activity change
COc1cc(/C=C/C(=O)O[C@H]2CC[C@]34C[C@]35CC[C@]3(C)[C@@H]([C@H](C)CCC=C(C)C)CC[C@@]3(C)[C@@H]5CC[C@H]4C2(C)C)ccc1O	inactive	–
Nc1c2ccccc2nc2ccccc12	inactive	–
C=C(C)C(=O)OCC[N+](C)(C)C	inactive	–
Nc1cc(C(F)(F)F)ccc1S	inactive	–
O=C(Oc1cccc2cccnc12)c1ccccc1	inactive	–
CCCCCCCCn1sc(Cl)c(Cl)c1=O	1.95 µM (active)	–
CCN(CC)CCNC(=O)c1c(C)[nH]c(/C=C2\C(=O)Nc3ccc(F)cc32)c1C	23.9 µM (active)	–
O=C(c1ccc(O)cc1O)c1ccc(O)cc1O	inactive	–
Oc1ccc(C2(c3ccc(O)cc3)CC3CC2C2CCCC32)cc1 (stereo not given)	inactive	–
CSc1cnc(C)cn1	89.4 µM (active)	–
O=C(Oc1ccccc1)c1ccccc1C(=O)Oc1ccccc1	inactive	–
CCCCCCCCOC(=O)c1ccc(O)cc1	48.8 µM (active) and 49 µM (active)	–
CCCCC(CC)COC(=O)c1ccccc1C(=O)O (stereo not given)	inactive	–
CN(C)[C@@H]1C(=O)C(C(N)=O)=C(O)[C@@]2(O)C(=O)C3=C(O)c4c(O)ccc(Cl)c4[C@@H](O)[C@H]3C[C@@H]12	inactive	–
CCOc1nc2cccc(C(=O)OC(C)OC(=O)OC3CCCCC3)c2n1Cc1ccc(-c2ccccc2-c2nn[nH]n2)cc1 (stereo not given)	34.6 µM (active)	–
O=c1cccccc1O	inactive	–
Cc1cc(CCN2CCN(c3nsc4ccccc34)CC2)cc2c1NC(=O)CC2(C)C	49 µM (active)	–
Cc1cc(N)c(S(=O)(=O)O)cc1Cl	inactive	–
Cc1cc(=O)oc2cc(N(C)C)ccc12	inactive	–
NNC(=O)c1cccc(C(=O)NN)c1	inactive	–

SMILES	Potency	activity change
C[C@]12CCC(=O)C=C1CC[C@@H]1[C@@H]2[C@@H](O)C[C@@]2(C)[C@H]1CC[C@]2(O)C(=O)COC(=O)CCC(=O)O	inactive	–
O=C1c2c(O)ccc(Nc3ccc(CCO)cc3)c2C(=O)c2c([N+](=O)[O-])ccc(O)c21	inactive	–
CCN(C(=O)N(CC)c1ccccc1)c1ccccc1	inactive	–
CCCC1O[C@@H]2C[C@H]3[C@@H]4CCC5=CC(=O)C=C[C@]5(C)[C@H]4[C@@H](O)C[C@]3(C)[C@]2(C(=O)CO)O1 (stereo not given in full)	inactive	–
O=C(NO)C1(NS(=O)(=O)c2ccc(Oc3ccc(F)cc3)cc2)CCOCC1	inactive	–
Nc1ccc2c3c(cccc13)-c1ccccc1-2	44.1 µM (active)	–
C/C(=C(/OCCOc1ccc(Cl)cc1)c1ccc(Cl)cc1Cl)n1ccnc1	inactive	–
C=CC(=O)OCCn1c(=O)n(CCOC(=O)C=C)c(=O)n(CCOC(=O)C=C)c1=O	inactive	–
O=C(c1ccc(F)cc1)C1CCN(CCn2c(=O)[nH]c3ccccc3c2=O)CC1	inactive	–
Nc1nc2ccccc2n1Cc1ccc(F)cc1	inactive	–
CN1CCN(CCC(=O)N2c3ccccc3Sc3ccc(C(F)(F)F)cc32)CC1	inactive	–
O=C(Nc1cccc([N+](=O)[O-])c1)c1cc2ccccc2cc1O	inactive	–
CCCCN1CCCC[C@H]1C(=O)Nc1c(C)cccc1C	inactive	–
O=C(O)c1cc(O)c2c(c1)C(=O)c1cccc(O)c1C2=O	inactive	–
C[n+]1ccn(Cc2ccccc2)c1	inactive	–
O=C1CCCc2c1cc1ccc3cccc4ccc2c1c34	inactive	–
Oc1cccc2cc3cccc(O)c3c(O)c12	inactive	–
CC(C)(C)c1ccc(C(=O)CCCN2CCC(OC(c3ccccc3)c3ccccc3)CC2)cc1	21.3 µM (active)	–
Cc1[nH]nc2c1N=C(c1ccccc1Cl)c1cc([N+](=O)[O-])ccc1N2	inactive	–
CCN1/C(=C/C=C/c2sc3ccccc3[n+]2CC)Sc2ccccc21	–	-3.87% [at 15.8 µM, hits give high values]
